The record followed here is PubChem BioAssay (NCATS).

Records with an inconclusive call do not appear. Entries that show only a call come without a potency. Active and inactive are the calls of the source. Calls come from the whole dose curve; as a rule, active = well fitted inhibition curve with a large enough effect in the main read-out, with a control signal flat (not every such curve was filed as active); inconclusive = small, poorly fitted or top-dose-only effect, or effect the other way, or a change in a side signal; inactive = no such curve, though single readings can be large or run the other way.

This test in a line: Nrf2 qHTS screen for inhibitors: Validation (AID 493153). As to conditions: A549 ARE-Fluc reporter, 18-24 h; Potency: luciferase luminescence; viability change: measured here: cytotoxicity max response; luciferase luminescence, at 46.1 µM (top of the series). An excerpt:
NIH Molecular Libraries Probe Production Network [MLPCN] NIH Chemical Genomics Center [NCGC] MLPCN Grant: R03-MH092170-01 Assay Provider: Shyam Biswal, Johns Hopkins University Assay Overview: Nrf2 is a transcription factor that maintains cellular redox homoestasis and protects cells from xenobiotics. Nrf2 binds to the antioxidant response element (ARE) to induce gene expression of a broad spectrum of genes that encode for antioxidants. […] Finding a small molecule that act as an inhibitor of Nrf2 function would represent a novel therapeutic target that could lead to improvement in survival of patients undergoing chemo- and/or radio- therapy. 1. Shibata, T., et al., Genetic Alteration of Keap1 Confers Constitutive Nrf2 Activation and Resistance to Chemotherapy in Gallbladder Cancer. Gastroenterology, 2008. 2. Sjoblom, T., et al., The consensus coding sequences of human breast and colorectal cancers. Science, 2006. 314(5797): p. 268-74.
Assay Protocol Summary: A concentration-response assay was performed with A549 ARE_Fluc cells which are suspended in 5% FBS OPTI-MEM. Five uL were dispensed into 1536-well white TC-treated plate using the Kalypsys dispenser to achieve a density of 5000 cells/well in all columns except column 1. The plate is incubated at 37deg C at 5% CO2 for 2 hours before 23 nL of compounds are added with the Kalypsys pin tool equipped with a 1,536-pin array containing 10-nL slotted pins (FP1S10, 0.457-mm diameter, 50.8 mm long; V&P Scientific). The control compounds Budesonide and Staurosporine are both added at a concentration of 2mM and Budesonide is also added as a 1:10 titration, starting at 200uM, to achieve dose-response. After an 18-24 hour incubation at 37deg C at 5% CO2, 5ul of medium is added to column 1. Afterwards 1ul of 5x of CellTiter-Fluor (Promega) is added to every well. The plate is then incubated at 37deg C at 5% CO2 for 30 minutes before they are read on the ViewLux (Perkin Elmer) for a fluorescent read Ex=405(10)/Em=525(10) for a 3 second exposure, 2x binning, and high gain. Then 3 uL of 3x BugLite is dispensed into all wells and the plate is incubated at ambient room temperature for 15 minutes. Afterwards another ViewLux read is performed using the clear filter to get a luminescent read with the settings of 40 second exposure, 2x binning, and high gain. Cytotoxicity is assessed through the first fluorescent read and then biochemical activity against Nrf2 is measured in the luminescent read.
Consider `N[C@@H](CCl)C(=O)O`, for which the Potency result was “inactive” and the viability change came out at 4.83%.
On the same counts, the results for `N=C(N)c1ccc(CS(=O)(=O)F)cc1` are “inactive” and -1.04%.
As for `c1ccc2cc(CC3=NCCN3)ccc2c1`, the Potency entry is “inactive” and the viability change was -5.88%.
For the compound `O=C1C=CC(=O)C=C1`, the Potency result was “inactive” and the viability change is -5.52%.
On the same counts, the results for `c1ccc2c(N3CCNCC3)cccc2c1` are “inactive” and 3.18%.
On the same counts, the results for `CP(=O)(O)C1=CCNCC1` are “inactive” and -3.56%.
On the same counts, the results for `COc1ccc2c(c1O)-c1cccc3c1[C@@H](C2)N(C)CC3` are “inactive” and -4.97%.
In the case of `CC(N)[C@H](O)c1ccc(O)c(O)c1` (stereo not given in full), the viability change is -3.08% and the Potency entry is “inactive”.
Consider `Clc1cc(I)cc(Cl)c1NC1=NCCN1`, for which the viability change was 9.07% and the Potency entry was “inactive”.
On the same counts, the results for `C[N+]1(C)C2CCC1CC(OC(=O)c1c[nH]c3ccccc13)C2` (stereo not given) are 2.15% and “inactive”.
On the same counts, the results for `CN(C(=O)Cc1ccc(Cl)c(Cl)c1)C(CN1CCCC1)c1cccc(OCC(=O)O)c1` (stereo not given) are -6.12% and “inactive”.
On the same counts, the results for `CCCN(CCC)CCc1ccc(O)c(O)c1` are -6.78% and “inactive”.
For the compound `CCOC(=O)c1ncn2c1[C@@H]1CCCN1C(=O)c1cc(OC)ccc1-2`, the Potency result was “inactive” and the viability change is -9.51%.
On the same counts, the results for `C[N+]1(C)CCOC(O)(c2ccc(-c3ccc(C4(O)C[N+](C)(C)CCO4)cc3)cc2)C1` (stereo not given) are “inactive” and -1.71%.
With `NNC(=O)c1ccc(O)cc1`, the Potency entry was “inactive” and the viability change was 6.63%.
On the same counts, the results for `Cc1sc2ccccc2c1CC1=NCCN1` are “inactive” and -0.892%.
On the same counts, the results for `COc1ccc2[nH]cc(CCN)c2c1` are “inactive” and 0.303%.
On the same counts, the results for `NC(Cc1cc(O)c(O)cc1O)C(=O)O` (stereo not given) are “inactive” and -20.4%.
For the compound `CC(=O)OCC1=C(C(=O)O)N2C(=O)[C@@H](NC(=O)CCC[C@@H](N)C(=O)O)[C@H]2SC1`, the Potency result was “inactive” and the viability change was determined as 1.57%.
On the same counts, the results for `NC(C(=O)O)c1cc(=O)[nH]o1` (stereo not given) are “inactive” and -7.19%.
